The list is not random: actives were taken first. Their share in the collection is about 0.9%.
Tat transport = inhibitors of E. coli Tat protein transport; E. coli MC4100 TorA-mCherry Tat export, fluorescence; AID 488895; 340,000 tested, 0.036% active; inhibition, % at 10 µM;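 active = mean replicate inhibition at least 50% and at least half of replicates individually reaching 50%; inconclusive = only one of the two criteria met; inactive = neither criterion met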;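 note: exported cargo escapes ClpAP degradation while cytoplasmic cargo is degraded and loses fluorescence; 0% = median of neutral control wells and 100% = median of NaSCN control wells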
AddAB inh = less growth of phage-infected E. coli with AddAB; AID 435030; E. coli expressing H. pylori AddAB, absorbance growth; inhibition, % at 11.9 µM; 330,000 tested, 0.29% active; in the data active = inhibition above about 12%;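 note: 0% = vehicle wells of infected cells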
E coli growth-1 = E. coli growth inhibition. Escherichia coli growth, OD600, 23 h; stronger effect = lower value. OD600 absorbance (test concentration not listed). 330,000 tested, 0.21% active. AID 1053175;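 active = OD600 absorbance below the run mean of sample wells minus 3.6 SD, in any replicate, cut at about 0.56 in these data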
Calb FLC = C. albicans growth modulation with fluconazole. C. albicans CaCi-2 (fluconazole-resistant clinical isolate) + fluconazole, Alamar Blue growth, 48 h. growth inhibition, % (concentration not given with the values). 300,000 tested, 0.57% active. AID 1979;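 active = growth inhibition above about 58% in most replicates, limit read from the data, passing the limit was not always enough; inconclusive = exactly half the replicates above a set limit; inactive = most replicates below a set limit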;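 note: all wells also contain fluconazole at 8 µg/ml as a sub-toxic cotreatment; 0% = median of DMSO wells and 100% = median of geldanamycin control wells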
E coli growth-2 = bacterial growth inhibition, counter-screen for AddAB inhibitors; E. coli V3065 growth, OD600 absorbance, 18 h; inhibition, % at 11.9 µM; 330,000 tested, 0.27% active;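 active = inhibition above the campaign's mean inhibition across all tested compounds plus 3 SD, cut at about 9.9% in these data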;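 note: uninfected addAB+ strain grown without phage in ampicillin broth; 0% = DMSO wells and 100% = ciprofloxacin 0.95 µg/ml wells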
phage Ecoli inh = E. coli growth loss with phage present | 360,000 tested, 0.26% active | inhibition, % at 11.9 µM | growth absorbance | AID 651602; in the data active = inhibition above about 11%
Numbers without * were called inactive; ? = inconclusive; / = no result shown; ! = not active in a repeat.

SMILES | Tat transport | AddAB inh | E coli growth-1 | Calb FLC | E coli growth-2 | phage Ecoli inh
C=CCOC(=O)c1cn(CC)c2nc(C)ccc2c1=O | -9 | 1 | 0.52* | 2 | -1 | 2
CC[C@@]12C(=O)N(c3cccc(Br)c3)C(=O)N1C(c1ccc(Cl)cc1)C1C(=O)N(C3CCCCC3)C(=O)C12 (stereo partly drawn) | / | / | 0.71 | / | / | /
COc1cc(C=NNC(N)=O)cc(Br)c1OCc1ccccc1C | / | / | 0.73 | / | / | /
O=C(CCN1CCOCC1)NNC(=S)NC(=O)c1ccc(Br)cc1 | -2 | 1 | 0.47* | -4 | 3 | -3
C/C(CC(=O)Nc1cc(C)ccn1)=N\NC(=O)c1cccc(C)c1 | 0 | 0 | / | -9 | 2 | 2
Oc1cc(Cl)cc(Cl)c1Cl | -1 | 1 | 0.27* | / | -2 | -2
O=C1/C(=C/c2cccnc2)SC(=S)N1C1CCS(=O)(=O)C1 (stereo not drawn) | 1 | 1 | 0.68 | 65 | 1 | 2
CCc1ccc(C(=O)NNc2ccc(F)cc2)cc1 | 4 | 1 | 0.65 | 80* | 1 | 1
CCCOC(=O)C[N+](C)(C)CCOC1CC2CCC1(C)C2(C)C (stereo not drawn) | 23 | 1 | 0.72 | -8 | 0 | -1
COC(=O)N/N=C/c1ccc(-c2cc(Cl)cc(Cl)c2)o1 | 1 | 1 | / | 79* | 1 | 4
N#CC(=NNc1ccc(F)cc1)C(=N)N1CCCCC1 | / | / | 0.63 | / | / | /
CCCOc1cccc(-c2cc(C(=O)NNC(=S)NCC)c3ccccc3n2)c1 | -10 | -3 | 0.65 | 84* | 0 | 6
O=C(Oc1cc2oc(=O)c3c(c2cc1Cl)CCCC3)c1cccs1 | 3 | 2 | 0.73 | 95* | 1 | 2
CCC[n+]1c2ccccc2cc2ccccc21 | -5 | -1 | / | 94* | 0 | 3
COc1cc([N+](=O)[O-])cc(C=NNC(=O)c2cccnc2)c1O | / | / | 0.68 | / | / | /
c1ccc(-c2nnc(-c3ccccn3)nn2)nc1 | 1 | 4 | 0.67 | 7 | 5 | 1
CCOC(=O)c1cc2c(=O)n3ccccc3nc2n(CCOC)c1=NC(=O)C(C)(C)C | 9 | 0 | 0.72 | -3 | -2 | 5
COc1ccc2[nH]c(C)c(CCN3C(=O)OC(C)(C)C3(C)O)c2c1 (stereo not drawn) | -6 | -3 | 0.63* | -4 | 2 | 2
CC1CN(C(C)CO)C(=O)c2cccc(NC(=O)C3CCCCC3)c2OC1CN(C)Cc1ccncc1 (stereo not drawn) | / | / | 0.69 | / | / | /
O=[N+]([O-])c1ccc(N2CCN(Cc3ccc([N+](=O)[O-])o3)CC2)cc1 | -14 | / | 0.65 | 133* | / | 1
CCCCC[n+]1cccc2c3ccccc3ccc21 | 1 | 1 | / | -16 | -1 | 1
Cc1conc1NC(c1cccs1)c1ccc2cccnc2c1O (stereo not drawn) | / | 13* | / | 87* | 13* | /
CCSc1ccc2cc(OC)ccc2[n+]1CC | -5 | 4 | 0.7 | 75* | 0 | 2
NC(N)=N/N=C/c1c(Cl)cccc1Cl | 3 | 6 | / | -12 | 12*! | 7
Cc1cc(Br)c(OCc2ccc(C(=O)NN=C3CC4CC=CC34)cc2)c(Br)c1 (stereo not drawn) | / | / | 0.66 | / | / | /
SMILES | Tat transport | AddAB inh | E coli growth-1 | Calb FLC | E coli growth-2 | phage Ecoli inh
N=C1/C(=C\c2ccc(SCc3ccccc3)o2)C(=O)N=C2SC=NN12 | -4 | 4 | 0.68 | 78* | -1 | 3
CCOC1OC(C(=O)NCc2ccccc2)=CC(c2coc3ccccc3c2=O)C1CCCO (stereo not drawn) | / | / | 0.69 | / | / | /
Nc1ncnc2c1ncn2C1CCCO1 (stereo not drawn) | -1 | 0 | 0.68 | / | 0 | 3
CCCCCCc1ccc(N2CC(Cc3ccccc3)C(CC(=O)NCc3ccc(OC)cc3)C2=O)cc1 (stereo not drawn) | / | / | 0.71 | / | / | /
CCOc1cc(N2CCOCC2)c(OCC)cc1NC(=O)c1nc2nc(C)cc(C)n2n1 | 9 | 1 | 0.73 | 101* | 0 | 3
O=C(Nc1ccccc1)OCN1C(=O)c2ccccc2C1=O | 5 | 0 | / | 69* | -1 | 0
O=C1C2C(C3CC3)N3C(=O)CN(Cc4ccccn4)C(=O)[C@@]3(Cc3ccccc3)C2C(=O)N1c1ccccc1 (stereo partly drawn) | / | / | 0.69 | / | / | /
CC(C)NC(=S)Nc1ccc(S(=O)(=O)Nc2ncccn2)cc1 | -3 | 2 | 0.69 | -2 | 1 | 2
O=C(Nc1cccc(C(F)(F)F)c1)c1cccnc1 | -4 | 4 | 0.67 | 117* | 1 | /
COc1ccc(C(=O)NC(=S)NNC(=O)c2ccco2)cc1 | -1 | 0 | 0.64 | 1 | -4 | -5
CC(C)CN(C(=O)COC(=O)CNC(=O)c1ccccc1F)C1CCS(=O)(=O)C1 (stereo not drawn) | -6 | 2 | 0.7 | 107* | -1 | 5
COc1ccc(-n2nc([N+](=O)[O-])c(=NCCCN3CCCC3=O)n2O)cc1 | 0 | 6 | 0.68 | 0 | 4 | 1
C(=C\c1nc2ccccc2[nH]1)/c1ccccc1 | 4 | 1 | 0.53* | -18 | -2 | 2
Cn1cccc1C=Nn1c(-c2ccc(C(C)(C)C)cc2)n[nH]c1=S | / | / | 0.74 | / | / | /
O=S(=O)(O)c1cc(O)c2c(O)c(N=Nc3cc(Cl)ccc3O)c(S(=O)(=O)O)cc2c1 | -2 | -6 | 0.87 | 85* | -8 | /
C=C[C@]1(C)CC1C(NP(=O)(c1ccccc1)c1ccccc1)c1ccccc1 (stereo partly drawn) | / | / | 0.65 | / | / | /
CCN(CC)c1ccc(/C=N/NC(=O)CNC(=O)C2COc3ccccc3O2)c(O)c1 (stereo not drawn) | -2 | 3 | / | 89* | 0 | 4
O=C(c1cccc(C(=O)N2CCN(c3ccccc3F)CC2)c1)N1CCN(c2ccccc2F)CC1 | 1 | -2 | 0.66 | -8 | 1 | 0
C#Cc1ccc(C2C=C(C(=O)NC3CC3)OC(OCCCCO)C2)cc1 (stereo not drawn) | / | / | 0.7 | / | / | /
O=C1c2cc(Br)ccc2N(Cc2ccc(Br)cc2)S(=O)(=O)C1c1cc(Cl)c(Cl)cc1[N+](=O)[O-] (stereo not drawn) | -2 | 10 | / | / | 12* | /
O=[N+]([O-])c1ccc(NN=Cc2ccc(O)c(O)c2O)c(S(=O)(=O)N2CCOCC2)c1 | / | / | 0.74 | / | / | /
COC(=O)c1cc(=O)n(CCc2ccc(OC)cc2)c(=Nc2ccc(F)c(Cl)c2)s1 | 0 | 0 | 0.81 | -2 | -2 | 2
CCN(CC)S(=O)(=O)c1ccc(N/N=C/c2ccc(O)cc2O)nc1 | 0 | 8 | / | 91* | -2 | 1
CC(C)(C)c1ccc(-n2nc(C(N)=O)c(O)cc2=O)cc1 | 1 | 3 | 0.69 | -12 | 1 | 2
Nc1nc(CN2CCN(c3ccccn3)CC2)nc(Nc2ccc(F)cc2)n1 | -2 | 7 | 0.6 | 92* | -2 | 1
O=C(O)C[C@H](O)C[C@H](O)/C=C/c1c(C2CC2)nc2ccccc2c1-c1ccc(F)cc1 | / | / | / | 103* | / | /
O=C1NC(=O)/C(=C/c2ccc(-c3cc(C(=O)O)ccc3Cl)o2)S1 | -9 | 4 | 0.7 | 20 | -4 | -4

Source: PubChem (several laboratories)
